# Screening results (PubChem BioAssay)
# Compounds with a hit are over-represented: about 2.1% of the library has one in this group of screens.
# Abeta yeast res: qHTS for compounds that reverse cellular toxicity of Amyloid beta (A-beta) peptide in yeast: Primary Screen; yeast expressing A-beta42, growth rescue, OD600, 48 h; response scale: 0% DMSO, 100% iron-clioquinol control; Potency, µM (titrated, usually from 46.1 µM), hits mostly activators; 0.063% of 410,000 active; AID 1347071, 2019; also: nearly all actives have a fitted effect of over 55% in size
#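 Yeast A-beta toxicity model in growth medium with pinned compounds, 48 h at 30 C; growth read as absorbance at 600 nm. Normalized to FeCl3/clioquinol equimolar mix (positive) and DMSO (negative).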
# Mito fusion yeast: qHTS Assay for Small Molecule Inhibitors of Mitochondrial Division or Activators of Mitochondrial Fusion. S. cerevisiae fusion-defective mutant growth rescue, CellTiterGlo 48 h. AID 485298, 2010. Potency, µM (series often up to 46.1 µM), for the others: at the top dose growth rescue (activation), actives largely listed as activators. 0.23% of 320,000 active; also: % of control where 0% means no effect; nearly all actives have a fitted effect of over 45% in size
#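 Compounds are tested for their ability to restore growth of mitochondrial fusion-defective yeast strains at non-permissive 37C in YPEG medium over 48 hours. Viability is quantified by luciferase luminescence.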
# TDP-43 yeast inh: qHTS of TDP-43 Inhibitors; TDP-43 expressing yeast growth rescue, BacTiter-Glo, 24 h; Potency, µM (doses to about 46.1 µM), for inactives: at the highest dose growth rescue (activation), usual class: activators; 1.8% of 410,000 active; AID 652104, 2013; also: % of control where 0% means no effect; nearly all actives have a fitted effect of over 50% in size
#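 Readout is BacTiter-Glo luminescence of cell growth, so inhibitors register as activators. TDP-43-expressing yeast at OD600=0.02 in galactose medium, after raffinose pregrowth to mid-log, were incubated with compound for 24 hr at 30 deg C.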
# aSyn yeast inh: qHTS of alpha-syn Inhibitors | Yeast expressing alpha-synuclein, growth rescue, BacTiter-Glo, 24 h | Potency, µM (series often up to 46.1 µM), for the others: at the highest dose growth rescue (activation), actives largely listed as activators | 0.14% of 370,000 active; also: % of control where 0% means no effect; nearly all actives have a fitted effect of over 65% in size
#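 Readout is rescue of growth in alpha-synuclein-expressing yeast, so inhibitors of toxicity appear as activators. Growth after 24 hr at 30 deg C in galactose medium is quantified by luminescence.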
# A-T KAP1 phos: qHTS Assay for Identifying a Potential Treatment of Ataxia-Telangiectasia; F2112 A-T fibroblasts, KAP-1 phosphorylation AlphaLISA; neocarzinostatin DNA damage 30 min before lysis; Potency, µM (titrated, usually from 57.5 µM), inactives show at the top dose activation, usual class: activators; 0.19% of 320,000 active; AID 485349, 2010; also: % of control where 0% means no effect; nearly all actives have a fitted effect of over 45% in size
#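 hTERT-immortalized A-T patient fibroblasts (F2112), 500 cells/well in OPTI-MEM, 1% FBS, got compounds for 60 min, then NCS for 30 min at 37C. Lysates were then assayed for phospho-KAP-1 by AlphaLISA (anti-pKAP1 donor, anti-KAP1 acceptor beads), 6 hr at 25C.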
# Glioma ERSR ind: qHTS for Inducers of the Endoplasmic Reticulum Stress Response (ERSR) in Human Glioma: qHTS; Potency, µM, inactives show at the highest dose activation, hits mostly activators; 0.02% of 420,000 active; U87-MG GRP78 promoter luciferase reporter, 16 h; also: series mostly up to about 76 µM; % of control where 0% means no effect; nearly all actives have a fitted effect of over 35% in size
#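 Stably transfected U87-MG glioma cells carrying a GRP78-based luciferase sensor; 16 h compound incubation. Luminescence end-point read 10 min after Bright-Glo addition at room temperature.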
# An asterisk follows results filed as active; i = inactive; ? = inconclusive; nt = no result shown; [ ] = remark or other dose. Calls follow the shape of the dose curve; as a rule, active = well fitted curve in the direction sought with a large enough effect; inconclusive = small, poorly fitted or top-dose-only effect, or another doubt; inactive = no such curve, though single readings can be large; an effect the other way counts as inactive or inconclusive. Potency is read from the fitted curve at half-maximal effect.
SMILES,Abeta yeast res,Mito fusion yeast,TDP-43 yeast inh,aSyn yeast inh,A-T KAP1 phos,Glioma ERSR ind
Cc1cc(S(=O)(=O)NCCc2csc(-c3cccc(F)c3)n2)ccc1F,?,nt,0.0%,nt,nt,3.8%
O=c1cnc2cnc(Nc3ccccc3)nc2n1Cc1cccs1,nt,nt,nt,nt,nt,-4.1%
COc1ccc(CCN=c2c([N+](=O)[O-])nn(-c3cccc(C)c3)n2O)cc1OC,i,0.6%,17.8µM*,-1.2%,-2.4%,-3.3%
COc1cccc(C(C)(O)c2nc(-c3csc4ccccc34)cs2)c1 (configuration not stated),i,nt,35.5µM*,-1.3%,nt,-3.3%
CC(C)(C)n1ncc2c(=O)n(Cc3ccc(F)c(F)c3F)cnc21,nt,nt,nt,nt,nt,-3.2%
Cc1cccc(CSc2cn(CC(=O)N3CCOCC3)c3ccccc23)c1,i,8.7%,?,14.2%,0.8%,2.7%
O=[N+]([O-])c1ccc(O)c(/C=N/Nc2ncnc3c2cnn3-c2ccccc2)c1,i,12.0%,7.94µM*,3.7%,-9.3%,?
S=C(Nc1cccc2ccccc12)NC1CCCCC1,12.6µM*,13.9%,3.8%,21.1%,-7.7%,7.1%
CNC(=O)[C@@H]1C[C@H](Sc2nc3ccccc3[nH]2)CN1Cc1ccccc1C(F)(F)F,nt,nt,nt,nt,nt,-2.5%
CC(=O)C(Sc1ncnc2sc3c(c12)CCCC3)C(C)=O,?,28.9%,17.8µM*,?,21.7%,3.0%
COc1ccc(NC(=O)CCn2nc(-c3ccccc3OC)c3c(C)cc(C)nc32)cc1,i,nt,14.1µM*,nt,nt,0.2%
CCCS(=O)(=O)NCc1c(C)ncc2c1CCN(C(=O)c1ccc(Cl)cc1)C2,nt,nt,nt,nt,nt,0.0%
Cc1ccc(-c2csc(N3C(=N)SCC3=O)n2)cc1,i,5.0%,-14.9%,-5.9%,22.4µM*,6.2%
CCCN(CCC)CCNC(=O)c1cc2c(=O)n(C)c3ccccc3c2n1C,i,-1.1%,-2.5%,11.2µM*,-7.5%,-3.7%
COc1cc(=O)n2c(c1C(=O)NC(C)c1ccco1)CCN(C(=O)c1ccnc(Cl)c1)CC2 (configuration not stated),nt,nt,nt,nt,nt,-3.3%
Cc1ccc(C(=O)Nc2ccccc2C(=O)OCc2cc(=O)n3nc(C4CC4)sc3n2)cc1,i,nt,13.3%,nt,nt,-2.1%
COc1cc(OC)c2nc(-c3cc4c(c(OC)c3)OCCN(Cc3cn(C)nc3C)C4)cc(C)c2c1,nt,nt,nt,nt,nt,1.5%
S=c1[nH]nc(-c2cc3c(s2)-c2ccccc2CC3)o1,i,-30.6%,14.1µM*,-7.2%,30.6%,6.7%
CC(=O)c1ccccc1OC(=O)c1ccc([N+](=O)[O-])o1,i,0.8%,10µM*,?,5.4%,1.3%
O=[N+]([O-])c1ccccc1/C=N/n1c(C2CCCCC2)n[nH]c1=S,i,13.2%,31.6µM*,2.9%,-0.6%,0.0%
O=C1c2cccc([N+](=O)[O-])c2C(=O)N1CCO,i,-2.6%,15.6%,1.1%,-2.0%,0.2%
COc1ccc(/C=C2/C(=O)OCc3cc(OC)c(OC)cc32)cc1,i,?,20µM*,3.6%,-2.9%,-5.7%
Fc1ccccc1NC(=S)NCc1ccc(Cl)cc1,?,-22.6%,11.2µM*,0.8%,4.6%,4.0%
Brc1cc2c(cc1C1Nc3ccccc3C3C=CCC31)OCO2 (configuration not stated),i,9.4%,3.5%,0.9%,0.2%,-4.7%
CC(OC(=O)/C=C/c1ccco1)C(=O)Nc1cccc([N+](=O)[O-])c1 (configuration not stated),i,14.7%,10.8%,0.0%,-2.5%,-2.5%
SMILES,Abeta yeast res,Mito fusion yeast,TDP-43 yeast inh,aSyn yeast inh,A-T KAP1 phos,Glioma ERSR ind
Cc1ccc(NC(=O)Cn2c(=O)n(CCC(=O)NCc3ccccc3Cl)c(=O)c3ccccc32)c(C)c1,i,nt,-10.0%,nt,nt,-0.2%
CC(C)c1nnc2n1N=C(c1ccc(Cl)cc1)CS2,i,10.7%,20µM*,-0.4%,3.5%,-4.6%
O=C(NC1CCCCC1)c1cccc2c(-c3ccc(F)c(F)c3)coc12,i,nt,?,6.2%,nt,0.5%
COCCN1C(=O)/C(=C/c2cc3c(cc2Br)OCO3)NC1=S,i,2.7%,20µM*,-5.3%,1.1%,-1.3%
O=C(NCc1ccc2c(c1)OCO2)c1ccc(COc2cc(Cl)ccc2Cl)o1,i,14.1µM*,?,6.9%,2.4%,-3.6%
O=c1c(Cl)cc(Cl)nn1-c1ccccc1,i,-1.5%,25.1µM*,-1.3%,-0.1%,-12.7%
O=C(O)c1ccc(/C=N/Nc2ccc(C(F)(F)F)cn2)cc1,i,2.0%,8.91µM*,5.6%,0.4%,-4.1%
CC(C)c1ccc(/C=C/C2=NNC(=O)CC2)cc1,i,2.7%,11.2µM*,0.4%,-0.6%,-4.0%
Fc1cccc(Cl)c1CSc1nnc(-c2ccncc2)o1,i,1.5%,12.6µM*,-8.5%,-4.4%,10.1%
COc1ccc(C(C)=O)cc1COC(=O)c1c(C)noc1C,i,4.6%,15.8µM*,10.0%,3.5%,-0.5%
CCN1CCN(C(=O)C2CCCN(S(=O)(=O)c3cc(Cl)ccc3Cl)C2)CC1 (configuration not stated),i,-0.6%,7.6%,-1.0%,5.8%,-4.8%
COc1ccc(C)cc1S(=O)(=O)Nc1ccc(F)c(Cl)c1,i,?,17.8µM*,3.9%,nt,-3.0%
CCOC(=O)C1=C(C)N(c2ccc(OC)cc2)C(=O)/C1=C\c1cccs1,i,13.3%,2.9%,-0.4%,9.0%,-1.3%
COc1ccccc1OCC(=O)NNC(=S)NC(=O)c1ccco1,7.94µM*,3.5%,29.2%,?,3.0%,-5.0%
COc1cccc(C2=NO[C@@H]3C(=O)N(c4ccc5c(c4)OCCO5)C(=O)[C@H]23)c1OC,i,-0.3%,-3.3%,-0.6%,5.7%,-4.8%
c1ccc(-c2ccc(-c3nc(-c4cccnc4)no3)cc2)cc1,i,1.1%,2.7%,11.6%,26.7%,1.7%
C=CCN1C(=O)S/C(=C/c2ccc(Sc3nc4ccccc4[nH]3)o2)C1=O,i,22.4µM*,0.0%,14.0%,2.2%,-4.1%
O=S(=O)(Nc1cc2nc3ccccc3nc2n1Cc1ccccc1)c1ccc(Cl)cc1,i,-1.1%,14.4%,-7.7%,25.1µM*,-5.2%
Cc1ccc(-c2nc3sc(CCNC(=O)c4ccc(F)c(F)c4)c(C)n3n2)cc1,i,nt,0.0%,nt,nt,3.0%
CCc1ccc(C2=CC(c3cccc(C)c3)n3c(nc4ccccc43)N2)cc1 (configuration not stated),i,nt,12.6µM*,nt,nt,-8.0%
COc1ccc(CN2CCC3(CC2)c2ccccc2[C@@H](NC(=O)c2ccsc2)[C@@H]3OC)cc1O,nt,nt,nt,nt,nt,-1.2%
CN(CC1COCCO1)C(=O)c1cnn(-c2ncc3c(n2)-c2ccccc2CC3)c1C1CC1 (configuration not stated),nt,nt,nt,nt,nt,9.8%
